ANO1 block: inhibitors of mouse TMEM16A calcium-activated chloride channel. HEK293 TMEM16A/YFP iodide influx fluorescence, ionomycin. hit rate 1.2% among 310,000. normalized B-score (activity score, 25-100; higher = stronger inhibition) at 10 µM;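 active = ratio plate-corrected score three or more library SD toward inhibition, starting fluorescence score within five deviations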;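 also: score derived from kinetic fluorescence span divided by baseline fluorescence per well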
Target sequence (Q8BHY3 whole entry, looked up): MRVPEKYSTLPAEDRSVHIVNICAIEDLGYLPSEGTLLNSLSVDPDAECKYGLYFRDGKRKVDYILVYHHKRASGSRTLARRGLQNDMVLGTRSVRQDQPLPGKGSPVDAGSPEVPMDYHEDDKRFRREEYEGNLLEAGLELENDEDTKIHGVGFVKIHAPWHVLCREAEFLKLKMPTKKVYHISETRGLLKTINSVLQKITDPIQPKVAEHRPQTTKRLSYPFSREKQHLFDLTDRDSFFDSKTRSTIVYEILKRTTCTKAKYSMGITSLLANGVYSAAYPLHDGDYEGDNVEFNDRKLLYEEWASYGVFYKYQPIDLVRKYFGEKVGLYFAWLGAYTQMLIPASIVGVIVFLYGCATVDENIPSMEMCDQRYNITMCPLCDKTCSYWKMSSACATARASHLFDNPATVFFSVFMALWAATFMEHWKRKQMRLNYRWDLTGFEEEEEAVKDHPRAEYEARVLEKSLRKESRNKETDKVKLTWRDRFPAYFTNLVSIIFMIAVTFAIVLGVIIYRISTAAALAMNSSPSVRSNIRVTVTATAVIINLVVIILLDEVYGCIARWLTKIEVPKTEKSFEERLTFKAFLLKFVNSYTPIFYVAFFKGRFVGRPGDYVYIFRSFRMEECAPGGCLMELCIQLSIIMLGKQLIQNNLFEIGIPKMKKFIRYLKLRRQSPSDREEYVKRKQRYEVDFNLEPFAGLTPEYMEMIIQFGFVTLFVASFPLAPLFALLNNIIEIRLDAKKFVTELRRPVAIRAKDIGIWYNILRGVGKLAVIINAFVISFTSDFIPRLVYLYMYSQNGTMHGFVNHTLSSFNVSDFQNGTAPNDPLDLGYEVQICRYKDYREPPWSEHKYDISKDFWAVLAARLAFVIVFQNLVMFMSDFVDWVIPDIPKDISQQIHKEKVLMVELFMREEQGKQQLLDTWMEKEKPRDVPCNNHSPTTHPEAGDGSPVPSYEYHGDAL
TMEM16A act: activates or potentiates the mouse TMEM16A chloride channel | Q8BHY3 | HEK293 TMEM16A/YFP-H148Q/I152L, iodide quench fluorescence; active compounds read low | B-score at 10 µM | hit rate 0.3% among 340,000 | AID 623877;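 active = fluorescence-ratio B-score plate-corrected deviation score at least 3 library SD below zero, with starting fluorescence score within 5 deviations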;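 also: channel opened by trigger with iodide after compound preincubation; score built on the fluorescence ratio of max minus min over baseline; more negative score means more quench and so TMEM16A activation or potentiation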
697 NFkB inh: inhibitors of the PMA/ionomycin-induced NF-kB reporter in 697 B cells; AID 435022; hit rate 0.33% among 330,000; inhibition, % at 4 µM; 697 B-cell NF-kB luciferase reporter, 16 h; in the data active = inhibition above about 35%
Jurkat NFkB inh: lowers PMA/ionomycin-induced NF-kB signal in Jurkat cells. PMA/ionomycin-induced NF-kB luciferase reporter, luminescence. inhibition, % at 4 µM. hit rate 0.53% among 330,000. AID 435003; in the data active = inhibition above about 50%
aSyn UTR inh: MLPCN primary screen, SNCA 5' untranslated region. hit rate 0.82% among 300,000. inhibition, % (tested at 7.5 µM). alpha-synuclein 5'UTR reporter, inhibitor activity. AID 1813; in the data active = inhibition above about 60%; inconclusive = no clear call, values can overlap the other calls;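 also: H4 neuroglioblastoma cells stably carrying SNCA 5'UTR luciferase fusion; 0% = DMSO wells and 100% = positive control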
KLF5 inhibitor: inhibitors of KLF5 expression. hit rate 0.23% among 290,000. DLD-1 KLF5 promoter-luciferase reporter, luminescence. inhibition, % at 5 µM;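 active = inhibition above a per-plate limit of that plate's mean compound inhibition plus 3 SD, cut at about 60% in these data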;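 also: 0% = DMSO wells and 100% = LY294002 at 200 µM; higher means less KLF5 promoter-driven luciferase light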
Jurkat NFkB conf: lowers PMA/ionomycin-induced NF-kB signal in Jurkat cells | shares compounds with Jurkat NFkB inh | Jurkat NF-kB luciferase, 16 h | inhibition, % at 4 µM | hit rate 27% among 2,700 | AID 435020;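 active = inhibition reaching about 45% at 4 µM in either replicate, limit read from the data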;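 also: plate controls were PMA/ionomycin stimulated DMSO wells for no effect and unstimulated DMSO wells for full effect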
* = called active by the depositor; i = inactive; ? = inconclusive; . = no result shown. Only some compounds are listed: those with a hit (about 2.5% of all), similar ones and a draw of the others.

SMILES	ANO1 block	TMEM16A act	697 NFkB inh	Jurkat NFkB inh	aSyn UTR inh	KLF5 inhibitor	Jurkat NFkB conf
Cc1ccc(OCC(=O)c2cc(C)n(-c3ccccc3)c2C)c([N+](=O)[O-])n1	i	i	12.4	76.0*	67.9*	-18.8	11.2
COc1ccc(CNC(=O)c2c(C)oc3c2C(=O)c2ccccc2C3=O)cc1	i	i	-15.6	59.8*	102.8*	-21.8	58.6*
Cc1ccc(C(=O)Nc2nc3c(s2)CCCC3)o1	i	i	-196.7	-154.6	-10.2	-96.8	-87.1
CCOC(=O)c1cnc2cc(-c3ccc(Cl)cc3)nn2c1N	i	i	-151.9	-107.6	-87.0	-1.9	.
CC(=NCCc1c(C)[nH]c2ccc(C)cc12)C1=C(O)CC(c2ccccc2)CC1=O (stereo unspecified)	i	i	-66.0	56.1*	56.5	-1.1	8.0
O=C(COc1ccc2c(-c3ccccc3)cc(=O)oc2c1)Nc1cccnc1	i	i	-47.7	50.2*	5.7	-29.4	48.5*
CN(C)S(=O)(=O)c1ccc(Nc2nc(C3CC3)nc3c2nnn3Cc2ccccc2Cl)cc1	i	i	-15.9	57.3*	29.5	-13.2	65.4*
CCOc1ccc(NC(=O)c2ccc3nccnc3c2)cc1	i	i	-41.1	-29.8	-113.4	-72.0	.
CCOC(=O)[C@H]1[C@H]2COc3ccc(C)cc3[C@@H]2N2C(=O)CN(CC3CCCO3)C(=O)[C@@]12C (stereo partly specified)	.	i	18.5	11.5	.	.	.
N/C(=N\OC(=O)c1cccc(Br)c1)c1ccc(Br)cc1	i	i	-36.0	-39.9	-95.8	6.7	.
COc1ccc(NC(=O)CN2CCN(c3c(C)cccc3C)CC2)cc1	i	i	-7.9	0.7	-4.5	-15.4	.
CCSc1nccc(-c2nn(-c3ccc(C)cc3)ccc2=O)n1	i	i	-48.2	50.8*	21.4	6.7	27.4
CCCC(=O)NC(c1cccs1)c1cc([N+](=O)[O-])c2cccnc2c1O (stereo unspecified)	i	i	.	.	30.4	5.5	.
COc1cccc(-c2cc(C(=O)NC3CCCC3)no2)c1	i	i	-151.0	-200.1	-115.1	-196.8	-72.3
Cc1cccc2c(C(=O)N3CCCCC3)cc(-c3ccccc3)nc12	i	i	-3.7	-4.4	10.9	-23.3	.
Cc1ccc2c(c1)sc1nc(=O)n(-c3cccc(Cl)c3)c(=O)n12	i	i	-77.6	-166.8	-208.6	23.1	-34.3
COc1cc(NC(=O)c2sc(C)nc2C)c(OC)cc1NC(=O)c1ccccc1	i	i	9.8	6.4	-4.1	-59.7	.
Cc1[nH]c2ccccc2c1/C=C/c1nc2ccccc2c(=O)[nH]1	i	i	-134.1	-167.7	-98.2	-182.7	-32.8
O=C(Cc1ccc(F)cc1)c1ccc(O)cc1O	i	i	-18.7	-13.8	-45.4	-88.5	.
CCc1cc2c(=O)nc3n(c2s1)Cc1ccccc1/C3=C(/O)c1cccc([N+](=O)[O-])c1	i	i	-107.6	69.2*	-18.9	-1.6	51.3*
COC(=O)c1cc(CNC(=O)c2ccccc2OCc2c(C)noc2C)ccc1OC	i	i	-11.3	-8.8	13.6	-14.6	.
O=C(c1ccc(F)cc1)C(CN1CCOCC1)c1ccccc1 (stereo unspecified)	i	i	-136.5	52.5*	-8.6	-34.0	12.2
O=C(CSc1nc2c(cnn2-c2cccc(Cl)c2)c(=O)[nH]1)NCCC1=CCCCC1	.	i	7.9	2.6	.	.	.
CN1CCC(NCCC(c2ccc(F)cc2)c2ccc(Cl)cc2)CC1 (stereo unspecified)	i	i	18.6	71.7*	22.1	-29.5	29.5
Cc1cc2nnc(SCC(=O)NCc3ccco3)n2c2ccccc12	i	i	-19.7	58.4*	-184.1	.	10.8
SMILES	ANO1 block	TMEM16A act	697 NFkB inh	Jurkat NFkB inh	aSyn UTR inh	KLF5 inhibitor	Jurkat NFkB conf
Cc1cc2c(cc1C)C(c1ccccc1OC(C)C)CC(=O)N2 (stereo unspecified)	i	i	-76.3	52.3*	-12.2	27.4	35.5
O=C(CCS(=O)(=O)c1ccc(Br)cc1)NCCC1=CCCCC1	i	i	-8.8	11.3	-10.3	3.7	.
CC(=O)c1sc(Nc2cccc(C)c2)nc1C	i	i	-38.6	-28.4	-164.9	-121.5	.
Cc1ccnc2nc(C(=O)OCC(=O)NCc3cccc(Cl)c3)nn12	.	i	10.8	-2.6	.	.	.
COc1ccccc1OCCCCOc1ccccc1F	i	i	-63.4	-27.4	-70.5	-52.4	.
O=C(Nc1cccc(O)c1)c1cc(-c2cccs2)on1	i	i	12.9	-151.8	-37.7	-163.5	-35.8
CC(=O)C[C@@H](O)CC(=O)[C@@H]1OC(=O)CCCCCCc2ccccc21	.	i	-11.8	-9.6	.	.	.
CN1CCN(c2ccccc2NC(=O)c2ccc(-c3ccc(Br)cc3)o2)CC1	i	i	-87.7	50.3*	-36.6	9.1	11.9
COc1ccc(-c2cn3cc(C)ccc3n2)cc1Br	i	i	-222.8	-178.0	-38.4	-62.5	-79.4
CC(=NCCc1c(C)[nH]c2ccc(OC(F)(F)F)cc12)C1=C(O)CC(c2ccccc2)CC1=O (stereo unspecified)	i	i	-63.7	57.0*	23.7	-34.9	7.0
CSc1nccc(-c2nn(-c3ccc(C)cc3)ccc2=O)n1	i	i	-3.8	57.6*	36.8	9.8	48.8*
Cc1nn(S(=O)(=O)c2cccc([N+](=O)[O-])c2)c(C)c1Br	i	i	-9.3	-5.3	-6.5	-49.1	.
CCCCN1C(=O)C2(OCCCO2)c2cccc(C)c21	i	i	-9.4	-0.7	10.7	-32.7	.
Cc1cc(N2CCN(Cc3cn(C)nc3-c3ccccc3F)CC2)cc(C)n1	i	i	-24.3	68.9*	90.9*	27.7	-7.7
Cn1nc(C(C)(C)C)cc1C(=O)NCc1cc(F)cc2c1OCOC2	i	i	22.5	64.6*	-12.2	-19.4	60.0*
CSc1ncc2[nH]c(C(O)c3ccccc3)nc2n1 (stereo unspecified)	.	i	.	.	.	.	.
CCOc1ccc(Nc2nc(N)nc(CCl)n2)cc1	i	i	-10.8	58.6*	96.0*	-54.2	10.2
CCn1ncc(C2=NOC(C(=O)NCc3ccccc3)C2)c1C (stereo unspecified)	i	i	18.2	74.1*	25.9	51.9	45.5
O=C(CCCC(=O)c1ccc(O)cc1)c1ccc(O)cc1	i	i	-223.5	-163.3	-70.8	.	-91.3

Bioassay records deposited in PubChem by several laboratories.
